# In the supplement of paper PMC9023506:
# Counter-ions that a name gives are not always drawn.
# System: Danio rerio larvae (5 dpf)
# Assay: activity during period 15 (no stimuli), difference vs DMSO (percentage points (treated minus DMSO)); higher = more of the behaviour than the DMSO vehicle control
# Conditions: 10 µM; exposure time: 3 h pre-incubation + 3 h imaging
# Protocol: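 5-dpf wild-type zebrafish larvae were imaged in 96-well plates. They were treated with 190 Tocris FDA-approved drugs at 10 µM (1 µl/ml DMSO) for 3 h before and 3 h during imaging at 28.5 °C, 48 larvae per drug. Automated image analysis gave % time moving and optomotor responses. Values are drug group mean minus DMSO vehicle mean (n=844), in percentage points, for 10 behaviours.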
row,SMILES,activity during period 15
1,CN(C)CCc1c[nH]c2ccc(Cn3cncn3)cc12 [Rizatriptan benzoate],-3.72
2,COc1cc2ncnc(Nc3ccc(F)c(Cl)c3)c2cc1OCCCN1CCOCC1 [Iressa],-0.986
3,COc1ccccc1Oc1c(NS(=O)(=O)c2ccc(C(C)(C)C)cc2)nc(-c2ncccn2)nc1OCCO [Bosentan],-4.44
4,C[C@H]1O[C@H](O[C@H]2[C@H](O)[C@@H](O)[C@@H](O[C@H]3[C@H](O)[C@@H](O)C(O)O[C@@H]3CO)O[C@@H]2CO)[C@H](O)[C@@H](O)[C@@H]1N[C@H]1C=C(CO)[C@@H](O)[C@H](O)[C@H]1O (stereo not given in full) [Acarbose],1.42
5,Cc1nnc(C(C)C)n1C1C[C@H]2CC[C@@H](C1)N2CC[C@H](NC(=O)C1CCC(F)(F)CC1)c1ccccc1 (stereo in doubt) [Maraviroc],-3.11
6,CC(C)(C)NC(=O)[C@@H]1C[C@@H]2CCCC[C@@H]2CN1C[C@@H](O)[C@H](Cc1ccccc1)NC(=O)[C@H](CC(N)=O)NC(=O)c1ccc2ccccc2n1 [Saquinavir mesylate],-12.8
7,CC(C)COCC(CN(Cc1ccccc1)c1ccccc1)N1CCCC1 (stereo not given) [Bepridil hydrochloride],13.7
8,Cc1cc2c(s1)Nc1ccccc1N=C2N1CCN(C)CC1 [Olanzapine],5.7
9,COc1cc2nc(N3CCN(C(=O)c4ccco4)CC3)nc(N)c2cc1OC [Prazosin hydrochloride],1.78
10,NS(=O)(=O)c1cc2c(cc1Cl)NC(C1CC3C=CC1C3)NS2(=O)=O (stereo not given) [Cyclothiazide],3.93
11,NS(=O)(=O)c1cc(C(=O)O)c(NCc2ccco2)cc1Cl [Furosemide],9.33
12,CNCc1ccc(-c2[nH]c3cc(F)cc4c3c2CCNC4=O)cc1 [Rucaparib camsylate],-8.43
13,CC[C@H](C)C(=O)O[C@H]1C[C@@H](C)C=C2C=C[C@H](C)[C@H](CC[C@@H]3C[C@@H](O)CC(=O)O3)[C@H]21 [Lovastatin],-4.33
14,CCCc1nn(C)c2c(=O)[nH]c(-c3cc(S(=O)(=O)N4CCN(C)CC4)ccc3OCC)nc12 [Sildenafil citrate],-20.2
15,Cn1cnc([N+](=O)[O-])c1Sc1ncnc2[nH]cnc12 [Azathioprine],8.85
16,Cc1nc(Nc2ncc(C(=O)Nc3c(C)cccc3Cl)s2)cc(N2CCN(CCO)CC2)n1 [Dasatinib],-15.1
17,O=C(NCC1CCCCN1)c1cc(OCC(F)(F)F)ccc1OCC(F)(F)F (stereo not given) [Flecainide acetate],-6.75
18,COc1cc2nc(N3CCN(C(=O)C4COc5ccccc5O4)CC3)nc(N)c2cc1OC (stereo not given) [Doxazosin mesylate],-7.81
19,COc1cc(N)c(Cl)cc1C(=O)NC1CCN(CCCOc2ccc(F)cc2)CC1OC (stereo not given) [Cisapride],-0.757
20,O=C1CCc2cc(OCCCCc3nnnn3C3CCCCC3)ccc2N1 [Cilostazol],3.03

row,SMILES,activity during period 15
1,CCCCC1=NC2(CCCC2)C(=O)N1Cc1ccc(-c2ccccc2-c2nnn[nH]2)cc1 [Irbesartan],5.68
2,COC(=O)C1=C(C)NC(C)=C(C(=O)OC(C)C)C1c1cccc2nonc12 (stereo not given) [Isradipine],-12.3
3,O=C(Nc1c(Cl)cncc1Cl)c1ccc(OC(F)F)c(OCC2CC2)c1 [Roflumilast],-9.33
4,O=C(O)CCCc1ccccc1 [Sodium 4-Phenylbutyrate],0.951
5,Nc1ccn([C@@H]2O[C@H](CO)[C@@H](O)C2(F)F)c(=O)n1 [Gemcitabine hydrochloride],-1.53
6,CCN(Cc1ccncc1)C(=O)C(CO)c1ccccc1 (stereo not given) [Tropicamide],6.31
7,Cc1cccc(CN2CCN(C(c3ccccc3)c3ccc(Cl)cc3)CC2)c1 (stereo not given) [Meclizine dihydrochloride],8.13
8,CN1CC(=O)N2[C@H](c3ccc4c(c3)OCO4)c3[nH]c4ccccc4c3C[C@@H]2C1=O [Tadalafil],-1.47
9,CCCCCCCCc1ccc(CCC(N)(CO)CO)cc1,-23.3
10,CCC(C)(C)C(=O)O[C@H]1C[C@@H](C)C=C2C=C[C@H](C)[C@H](CC[C@@H]3C[C@@H](O)CC(=O)O3)[C@H]21 [Simvastatin],-3.71
11,COc1c(C)c2c(c(O)c1C/C=C(\C)CCC(=O)OCCN1CCOCC1)C(=O)OC2 [Mycophenolate mofetil],-0.943
12,CC(=O)O[C@H]1C(=O)[C@@]2(C)[C@H]([C@H](OC(=O)c3ccccc3)[C@]3(O)C[C@H](OC(=O)[C@H](O)[C@@H](NC(=O)c4ccccc4)c4ccccc4)C(C)=C1C3(C)C)[C@]1(OC(C)=O)CO[C@@H]1C[C@@H]2O [Taxol],-4.11
13,CCOC(=O)N1CCC(=C2c3ccc(Cl)cc3CCc3cccnc32)CC1 [Loratidine],-25
14,CC(C)(C#N)c1cc(Cn2cncn2)cc(C(C)(C)C#N)c1 [Anastrozole],2.84
15,CN1CC[C@@H](NC(=O)Nc2ccc(C#N)cc2)C[C@@H]1c1nc2ccccc2[nH]1,-0.815
16,CNC(=O)c1ccccc1Sc1ccc2c(/C=C/c3ccccn3)n[nH]c2c1 [Axitinib],3.22
17,CS(=O)(=O)CCNCc1ccc(-c2ccc3ncnc(Nc4ccc(OCc5cccc(F)c5)c(Cl)c4)c3c2)o1 [Lapatinib],-13.3
18,Cc1nc(-c2ccc(OCC(C)C)c(C#N)c2)sc1C(=O)O [Febuxostat],10
19,Nc1ncn([C@@H]2O[C@H](CO)[C@@H](O)[C@H]2O)c(=O)n1 [5-Azacytidine],1.42
20,Nc1ncn([C@H]2C[C@H](O)[C@@H](CO)O2)c(=O)n1 [Decitabine],1.76
